# Reference: PubChem BioAssay AID504466 (National Center for Advancing Translational Sciences (NCATS), 2011)
# The whole screen tested about 330,000 compounds, of which about 4,200 (1.3%) were called active. A call without a number means that no potency is given here. Another 6% or so got no clear call; they are omitted. The call rests on the fitted dose curve; in most records, active means well fitted activation curve with a large enough effect; inconclusive means small, poorly fitted or top-dose-only effect; inactive means no such curve, though single readings can be large or run the other way. Many of the other results were omitted from the sample, so actives are more common in it than they were.
# Test: qHTS screen for small molecules that induce genotoxicity in human embryonic kidney (HEK293T) cells expressing luciferase-tagged ELG1; further: nearly all actives have a fitted effect of over 60% in size
# Details: HEK293T ELG1-luciferase reporter, luminescence, 16 h; series mostly up to 46 µM
# From the text: NIH Molecular Libraries Probe Production Network [MLPCN] NIH Chemical Genomics Center [NCGC] MLPCN Grant: 1 R03 MH092164-01 Assay Provider: Kyungjae Myung, NHGRI, NIH Keywords: MLPCN, qHTS, NCGC, genotoxicity, cancer Assay Overview: Cancer cells divide rapidly compared to normal cells in the body. During cell division, cancer cells need to duplicate their genome by DNA replication. The failure of genome duplication leads to cancer cells' death. Therefore, inhibitors of DNA replication could specifically kill cancer cells. Based on this concept, many chemotherapeutic agents were developed and have been used to treat cancer patients. However, there are a limited number of agents available in the clinical setting, and some of those that do exist have low efficacy and severe side effects. Therefore, if we can find the compounds that effectively block DNA replication either by directly damaging DNA or by inhibiting other cellular mechanisms, the options for cancer treatment will be broadened. With this in mind, we developed a quantitative high-throughput ELG1-luciferase reporter gene assay. Since the level of human ELG1 protein is enhanced in response to genetic stresses, increases in luciferase activity can be used to identify compounds that cause genetic stress.
# Assay Protocol Summary: For genotoxicity screening, 2,000 cells in 5 uL/well were dispensed into white, solid-bottom 1536-well plates using a solenoid-based dispenser. Following transfer of 23 nL compound or DMSO vehicle by a pin tool, the plates were incubated 16 hr at 37 °C and 5% CO2. 5 ul ONE-Glo (Promega) was then added to each plate and following a 30 min incubation at room temperature, luciferase activity was quantified on a ViewLux CCD-based plate reader.
# Potency means the concentration at half of the fitted maximal effect.
row,SMILES,Potency
1,CCOC(=O)c1c(-c2ccccc2)oc2ccc(OC(=O)N(C)C)cc12,inactive
2,C[C@]12CC[C@H](O)CC1=C([N+](=O)[O-])CC1C2CC[C@@]2(C)C1CC[C@@H]2O (stereo not given in full),inactive
3,O=C(OCCN1CCOCC1)C1(c2ccccc2)CCCC1,inactive
4,O=C(/C=C/c1cccs1)c1cc(Cl)ccc1OC(=O)N1CCOCC1,inactive
5,CC[C@H]1CN2CCc3cc(OC)c(OC)cc3[C@@H]2C[C@@H]1C[C@H]1NCCc2cc(OC)c(OC)cc21,inactive
6,CN(C)C(=O)Oc1ccc2c(c1)O/C(=C\c1ccccc1)C2=O,20.6 µM (active)
7,COC(=O)[C@@H]1C(OC(=O)c2ccccc2)CC2CCC1N2C (stereo not given in full),inactive
8,CC[N+](C)(CC)CCC[n+]1c(-c2ccccc2)c2cc(N)ccc2c2ccc(N)cc21,inactive
9,COc1ccc(C2CC(c3cccs3)=NN2c2nc(C)c(C(C)=O)s2)cc1OC (stereo not given),20.6 µM (active)
10,COC1=CC=C2[C@H]3Cc4ccc(OC)c5c4[C@@]2(CCN3C)C1O5 (stereo not given in full),inactive
11,O=C(OCC(=O)c1cccs1)C1=COCCO1,18.4 µM (active)
12,Oc1ccc2c3c1OC1[C@H](O)CC[C@@]4(O)[C@@H](C2)N(CC2CC2)CC[C@]314 (stereo not given in full),inactive
13,c1cc2c(cc1C1OCC3C(c4ccc5c(c4)OCO5)OCC13)OCO2 (stereo not given),inactive
14,CN(C)C(=O)Oc1ccc(OCc2cccc[n+]2C)cc1,inactive
15,CCC(=O)c1ccc(OCC(=O)N2CCN(CC(=O)Nc3ccc(C)cc3)CC2)cc1,inactive
